# From ChEMBL document CHEMBL3988442, “University of Dundee, Small-Polar-MMV Screening Library” (2021)
# The campaign covered roughly 48,000 compounds. About 13,000 (27%) showed an effect of 50% or more. The list shows a part of the results.
# Test system: Wolbachia pipientis
# Experiment: Anti-Wolbachia Cell-Based Screen
# Type: functional
# Design: scale not given: in the data most compounds retested in dose-response had high values
# Conditions: 5 µM
row,SMILES,Percent Effect [%]
1,Cn1cc(CNC2CC3(CCN(S(C)(=O)=O)CC3)c3ccccc32)cn1.O=C(O)C(F)(F)F (stereo not given),94.6
2,Cc1nc(CN)cc(N2CCC(O)(c3ccc(Cl)cc3)CC2)n1,-14.21
3,CCCc1nc(C(=O)NCc2cccnc2-n2cncn2)cs1,-5.546
4,CCOC(=O)c1ccc(N2CCN(Cc3c(C)nn(C)c3Cl)CC2)nc1,-11.85
5,CNS(=O)(=O)CC(=O)N(Cc1c(F)cccc1Cl)C1CC1,-9.118
6,CCN(CC)C(=O)c1cc(Br)cc(S(=O)(=O)N2CCOCC2)c1F,-12.93
7,CSc1ccc(C(=O)C2CCCN(C(=O)CCCn3cncn3)C2)cc1 (stereo not given),89.8
8,Cc1nc(-c2ccc(Cl)cc2)n(CC(=O)NC(C)C)c(=O)c1CCO,129.7
9,Cc1ccc(-c2nnc(C(C)NCCn3cc(C)cn3)o2)cc1 (stereo not given),8.064
10,CN(Cc1cc(-c2ccncc2)no1)C(=O)[C@@H]1CSCN1C,2.417
11,Cc1cc(C2CCCN(C(=O)c3cnccn3)C2)ccn1 (stereo not given),-6.489
12,Cc1cc(CNC(=O)c2cc(COc3cncc(Cl)c3)on2)n[nH]1,-4.866
13,CCN1Cc2ccccc2CC2(CCN(CC(=O)O)CC2)C1=O.O=C(O)C(F)(F)F,108.1
14,Cc1cc(C)n(C2CN(Cc3noc(-c4ccccc4)n3)C2)n1,-5.64
15,O=C(O)C(F)(F)F.O=C([C@H]1CC[C@@H]2[C@@H](CCN2C2CCOCC2)O1)N1CCOCC1,111.7
16,CC(C)(C)CN1CCCC(O)(CN2CCc3[nH]ncc3C2)C1=O (stereo not given),-1.805
17,O=C(CS(=O)(=O)Cc1nnnn1C1CC1)NCCc1ccccc1,-17.89
18,O=C(NCC1CC1)Nc1cnc2ccc(F)cc2c1O,100.3
19,O=C1CC(C(=O)Nc2nnc(-c3ccoc3)[nH]2)c2ccccc2N1 (stereo not given),-8.464
20,COCC1CN(Cc2c(C)noc2C)Cc2ccnn2C1.O=C(O)C(F)(F)F.O=C(O)C(F)(F)F (stereo not given),-2.816
21,CCc1nc(CN(C)Cc2nnc(-c3cccs3)o2)cs1,-11.05
22,CC(C)(C)c1ncc2c(n1)CN(C(=O)c1ccc(-n3cnnn3)cc1)C2,-15.52
23,COc1ccc(C)cc1C(=O)N1CCCC(n2cncn2)C1 (stereo not given),125.6
24,CN(C)CCn1ccc2cc(NC(=O)NCc3ccon3)ccc21,-4.037

row,SMILES,Percent Effect [%]
1,Clc1ccc(CN2CCOC[C@H](Oc3cccnc3)C2)cc1,-8.51
2,CCN(CC)C(=O)c1cc(-c2cccc(Cl)c2)no1,-14.84
3,COCC(O)CNC(=O)c1coc(COc2cccc(F)c2)n1 (stereo not given),3.844
4,Cc1cc(C)cc(CN2CCN(Cc3ccc4nonc4c3)CC2=O)c1,-1.635
5,O[C@H]1CN(c2nc(-c3ccccc3)no2)C[C@@H]1N1CCOCC1,10.35
6,CCCn1ccnc1SCCNS(=O)(=O)c1ccccc1,8.595
7,Cc1cnn(CC2CCCN2C(=O)c2ccc3[nH]nnc3c2)c1 (stereo not given),0.8571
8,Cc1cc(C(=O)NC2CCN(CC(N)=O)CC2)nn1C(C)(C)C,133.1
9,Cc1ccc(C(=O)NC(CN2CCCC2=O)c2ccccc2)c(=O)[nH]1 (stereo not given),-15.69
10,CSCCNC(=O)c1coc(COc2ccc(F)cc2)n1,-7.576
11,CN(Cc1cccnc1)C1CC2(CCN(c3ncc(F)cn3)CC2)C1.O=C(O)C(F)(F)F.O=C(O)C(F)(F)F,-6.301
12,Cn1cccc1C(O)CNC(=O)COc1ccccc1F (stereo not given),-2.595
13,NC(=O)CN1C(=O)CO[C@H]2CN(Cc3ccc(Cl)cc3)C[C@H]21,-3.813
14,NC(=O)c1cc2c(nc1CC1CCCCO1)CCC2 (stereo not given),-20.91
15,Cc1ccc(C)c(NC(=O)c2n[nH]c(-n3cnnc3)n2)c1,8.614
16,CNC(=O)c1cnc(/C=C/c2cc(OC)c(O)c(OC)c2)s1,-7.095
17,Cc1cccn2c(CNC(C)CCn3cccn3)cnc12 (stereo not given),-12.69
18,CN1CCC(N(C)CCC(=O)N2CCC(Oc3ccc(Cl)cc3)CC2)C1 (stereo not given),-10.05
19,CN(C)CC(=O)N1CC[C@H]2OCC[C@@]2(COCC2CC2)C1,-4.204
20,Cc1cc(C(=O)N2CCCCC2C)ccc1NCC(=O)N1CCOCC1 (stereo not given),-5.879
21,OC(CN1CCC(c2ccn[nH]2)CC1)c1ccc(F)cc1 (stereo not given),112.6
22,O=C(C1CCC2(CCN(CC3CC3)CC2)O1)N1CCCC1.O=C(O)C(F)(F)F (stereo not given),-8.008
23,O=C1CCCN1CC1CN(C(=O)C2CCOCC2)Cc2nccn2C1 (stereo not given),-10.76
24,C1CCCN(c2nc(C3CC3)no2)CC1,3.376

row,SMILES,Percent Effect [%]
1,CN1CCN(C)C2(CCN(Cc3ccsc3)CC2)C1=O.O=C(O)C(F)(F)F,105.2
2,Cc1cc(C(=O)NCC2OCCc3cn(CC4CC4)nc32)c(C)[nH]1 (stereo not given),99.34
3,O=C(CCOc1cccc(F)c1)N1CCCC1Cn1cccn1 (stereo not given),124.8
4,CN(C)C(=O)CO[C@H]1CN(Cc2cccc(F)c2)[C@@H]2CCCO[C@H]12.O=C(O)C(F)(F)F,5.103
5,Cc1ccsc1C(=O)N1CCc2ncc(CN(C)C)n2CC1.O=C(O)C(F)(F)F,-9.607
6,CCn1cc(S(=O)(=O)N2CCN(S(=O)(=O)c3ccc(Br)s3)CC2)cn1,99.05
7,CN1CCOCC2(CCCN(C(=O)c3cn(C)cn3)C2)C1.O=C(O)C(F)(F)F (stereo not given),-3.228
8,CC(C)Nc1cc(-c2c[nH]nc2C2CCN(C(=O)C3CCC3)C2)ccn1 (stereo not given),269
9,COCCN1CCC(NC(=O)Nc2cccc(F)c2)C1 (stereo not given),-22.85
10,O=C(C[S+]([O-])Cc1ccc(Cl)cc1Cl)N1CCc2sccc2C1 (stereo not given),-26.03
11,CC(=O)NC1CCc2ccc(S(=O)(=O)NCc3ncccc3C)cc21 (stereo not given),37.01
12,O=C(O)C(F)(F)F.O=C(O)C(F)(F)F.O=C(O)C(F)(F)F.c1ccc(Cn2cc3c(n2)C(CNCC2CCOCC2)OCC3)nc1 (stereo not given),3.019
13,COC(C(=O)NCc1c(C)nc2cc(=O)[nH]n2c1C)c1ccccc1 (stereo not given),-2.131
14,CC(=O)N1CCC2(CC1)CN(C(=O)[C@@H]1CSCN1)c1ccc(Cl)cc12.O=C(O)C(F)(F)F,102.4
15,CCC1=N[C@@]2(CC[C@@H]3CN(Cc4ccccc4F)C[C@@H]32)C(=O)N1.O=C(O)C(F)(F)F,-10.48
16,COCCNC(=O)Cn1c(-c2cccc(Cl)c2)nc(C)c(CCO)c1=O,141.8
17,O=C1C[C@H]2CC[C@@H](CN1)N2C(=O)CCc1ccc2c(c1)OCO2,96.79
18,CCN(C(=O)NCc1ncc(C)c(OC)c1C)C(C)c1cccnc1 (stereo not given),-16.66
19,CCC1=N[C@@]2(CC[C@@H]3CN(S(=O)(=O)CC)C[C@@H]32)C(=O)N1CCOC,-7.119
20,CN(C(=O)Cc1coc(-c2ccccc2)n1)C1(C#N)CCC1,4.147
21,O=C(O)C(F)(F)F.O=C([C@@H]1C[C@@H]2CCN(C3CCOCC3)C[C@@H]2O1)N1CCCC1,130.2
22,CN(Cc1cnn(C)c1)C(=O)CN1CCCCC1Cn1cncn1 (stereo not given),-1.261
23,CN1CCC(NC(=O)NCCNc2ccccn2)CC1,10.59
24,COCCc1noc(CNCC2CCCN2c2cccnn2)n1 (stereo not given),10.85

row,SMILES,Percent Effect [%]
1,COCc1nc2cc(NCc3nc(C)cs3)ccc2o1,14.28
2,O=C(NCC1CC2(CO1)CN(c1nncs1)C2)C1CCC1 (stereo not given),113.3
3,O=C(NC1CCCc2nc(N3CCCCC3)ncc21)C1CCCC1 (stereo not given),90.75
4,COc1ccc(-n2nc(C3CC3)nc2CCn2cnnn2)cc1,-7.711
5,O=S(=O)(c1ccc(F)cc1)N1CCCn2cnc(CN3CCCC3)c2C1,-4.272
6,COCc1ncn2c1CN(C(=O)Nc1cccc(OC)c1)CC2,106.3
7,CS(=O)(=O)NCc1noc2c1CN(C(=O)c1ccsc1)CC2,8.076
8,O=C(Nc1cc(-c2cccnc2)no1)C1CCCCC1,-34.68
9,COc1ccc(C(CO)NC(=O)Nc2cccc(F)c2)cc1 (stereo not given),-21.51
10,CC1c2ncc(COCC3CC3)n2CCN1S(=O)(=O)N(C)C (stereo not given),-6.883
11,CC(C)N1CCC(C(=O)N(C)C(C)c2ccon2)CC1 (stereo not given),-1.072
12,Cc1ccc2c(c1)C1(CC2)CCN(CC(=O)O)CC1.O=C(O)C(F)(F)F,-2.152
13,CCN(CC)C(=O)CCCNC(=O)c1csc(NC2CC2)n1,-10.76
14,Cn1cnnc1C1CCCN(C(=O)c2cc3ccccc3[nH]2)C1 (stereo not given),124.8
15,CNC(=O)[C@@H](C1CCCCC1)N1CCC[C@H]1C(=O)N(C)CCN(C)C.Cl.Cl,6.649
16,Cc1ccc(CN(C(=O)c2cccc(NC(N)=O)c2)C2CC2)o1,-0.2723
17,CC(=O)NCCc1ccc(C(=O)N2CCCC2c2cnn(C)c2)cc1 (stereo not given),2.733
18,CN(C)c1ccccc1CN1CCCCC1CNS(C)(=O)=O (stereo not given),-10.3
19,CN1CCN(Cc2noc(-c3cc(-c4ccccc4F)n[nH]3)n2)CC1,-9.744
20,Cc1ccc(CN2C[C@@H]3[C@@H](C(=O)NCC4CC4)CCS(=O)(=O)[C@@H]3C2)cc1.O=C(O)C(F)(F)F,110.7
21,Cc1cccc(CN2Cc3[nH]nc(COc4cccnc4)c3C2)n1.O=C(O)C(F)(F)F.O=C(O)C(F)(F)F.O=C(O)C(F)(F)F,3.508
22,Cc1cncnc1C1CCN(C(=O)CN(C)C)CC1,107.4
23,O=C(O)C(F)(F)F.O=C1CCCN1Cc1nnc2n1CCN(Cc1ccco1)CC2,95.89
